The record followed here is PubChem BioAssay.

A short description of assay [1]: antimalarial activity against Dd2 strain (AID 2302;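 active = growth inhibition above 50% at the single 2 µM test dose, taken to imply half-maximal potency below 2 µM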;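 note: 0% = DMSO untreated growth and 100% = chloroquine plus artemisinin killed control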). As to conditions: P. falciparum Dd2 in RBCs, LDH growth readout, 72 h; at 2 µM; stronger effect = higher value.
Assay [2] can be described thus: HepG2 cytotoxicity, primary screen, cytotoxicity control for P. falciparum antimalarial project, cell-based, ATP luminescence (AID 2303;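 active = inhibition above 50%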;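 note: 0% = DMSO wells and 100% = digitonin-killed cells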). As to conditions: HepG2 viability, 24-48 h, at 10 µM, stronger effect = higher value.
Assay [3] concerns the target L-lactate dehydrogenase (Plasmodium falciparum (isolate CDC / Honduras)) (UniProt Q27743). The assay is described as follows: PfLDH activity inhibition – cell lysate, 3D7 strain, counter-screen for P. falciparum growth inhibition project (AID 2304).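 Note: 0% = vehicle and 100% = reference inhibitor.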 The note with it: P. falciparum 3D7 crude extract, LDH APAD/NBT absorbance; at 2 µM; stronger effect = higher value. In general terms: The purpose of a counterscreen is to sort out artefacts and off-target activity.

Assay [4] can be described thus: inhibition of 3D7 malaria parasite growth – strain 3D7 (AID 2306).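 Note: 0% = DMSO wells and 100% = chloroquine plus artemisinin control wells.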 As to conditions: P. falciparum 3D7 erythrocytic growth, LDH absorbance, 72 h; at 2 µM; stronger effect = higher value.
Assay [5] has as its target Calcium-dependent protein kinase 1 (Plasmodium falciparum (isolate 3D7)) (UniProt P62344). The assay is described as follows: PfCDPK1 kinase inhibitors, biochemical, TCAMS library (AID 1159585; cut-off not given, nearly all actives have IC50 up to about 0.98 µM;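 note: inhibitors leave more ATP so luminescence rises with inhibition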). The note with it: recombinant PfCDPK1, Kinase-Glo ATP depletion luminescence.
The target in assay [6] is Plasmodium falciparum protein kinase 6 (PK6, PF3D7_1337100) (UniProt Q8IDW1). The assay is described as follows: PfPK6 kinase inhibitors, biochemical, TCAMS library (AID 1159586). As to conditions: recombinant PfPK6, Kinase-Glo ATP depletion luminescence. On the technique in general: Kinase-Glo measures the ATP left after a reaction by luminescence.
Assay [7] addresses Protein kinase 7 (PK7), Plasmodium falciparum 3D7 (PF3D7_0213400) (UniProt Q7YTF7). The assay is described as follows: inhibition of Plasmodium PK7 catalytic activity – biochemical, TCAMS antimalarial set, Kinase-Glo luminescence (AID 1159587). The note with it: recombinant PfPK7, Kinase-Glo ATP depletion luminescence.
The target in assay [8] is Calcium-dependent protein kinase 4 (Plasmodium falciparum (isolate 3D7)) (UniProt Q8IBS5). In words: PfCDPK4 kinase inhibitors, biochemical, TCAMS library (AID 1159588; cut-off not given, nearly all actives have IC50 up to about 0.91 µM). As to conditions: recombinant PfCDPK4, Kinase-Glo ATP depletion luminescence.

A number with no mark means an inactive call. For part of these data: Potency and affinity values are given separately. The source made the active and inactive calls. Unless noted, the rule behind the calls is not given here.

Sequence of Plasmodium falciparum protein kinase 6 (PK6, PF3D7_1337100) (Q8IDW1 1-305): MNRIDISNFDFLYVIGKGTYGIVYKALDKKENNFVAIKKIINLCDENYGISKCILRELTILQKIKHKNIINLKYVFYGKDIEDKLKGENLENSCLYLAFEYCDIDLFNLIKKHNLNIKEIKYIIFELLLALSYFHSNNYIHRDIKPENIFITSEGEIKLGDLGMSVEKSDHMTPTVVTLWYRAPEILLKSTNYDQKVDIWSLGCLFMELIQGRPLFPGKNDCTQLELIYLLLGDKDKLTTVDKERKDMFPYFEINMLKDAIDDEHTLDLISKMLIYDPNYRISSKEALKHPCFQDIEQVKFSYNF
Sequence of Protein kinase 7 (PK7), Plasmodium falciparum 3D7 (PF3D7_0213400) (Q7YTF7 1-343): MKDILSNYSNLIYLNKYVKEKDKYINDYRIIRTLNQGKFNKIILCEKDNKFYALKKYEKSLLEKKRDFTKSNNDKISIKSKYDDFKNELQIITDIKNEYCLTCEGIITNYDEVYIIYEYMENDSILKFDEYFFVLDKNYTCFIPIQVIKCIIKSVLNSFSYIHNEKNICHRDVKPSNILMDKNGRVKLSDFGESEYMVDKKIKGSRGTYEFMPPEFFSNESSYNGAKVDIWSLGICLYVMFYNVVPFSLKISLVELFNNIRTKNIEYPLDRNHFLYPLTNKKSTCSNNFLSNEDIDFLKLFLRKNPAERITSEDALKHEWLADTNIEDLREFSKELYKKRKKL
Sequence of Calcium-dependent protein kinase 1 (Plasmodium falciparum (isolate 3D7)) (P62344 whole entry, looked up): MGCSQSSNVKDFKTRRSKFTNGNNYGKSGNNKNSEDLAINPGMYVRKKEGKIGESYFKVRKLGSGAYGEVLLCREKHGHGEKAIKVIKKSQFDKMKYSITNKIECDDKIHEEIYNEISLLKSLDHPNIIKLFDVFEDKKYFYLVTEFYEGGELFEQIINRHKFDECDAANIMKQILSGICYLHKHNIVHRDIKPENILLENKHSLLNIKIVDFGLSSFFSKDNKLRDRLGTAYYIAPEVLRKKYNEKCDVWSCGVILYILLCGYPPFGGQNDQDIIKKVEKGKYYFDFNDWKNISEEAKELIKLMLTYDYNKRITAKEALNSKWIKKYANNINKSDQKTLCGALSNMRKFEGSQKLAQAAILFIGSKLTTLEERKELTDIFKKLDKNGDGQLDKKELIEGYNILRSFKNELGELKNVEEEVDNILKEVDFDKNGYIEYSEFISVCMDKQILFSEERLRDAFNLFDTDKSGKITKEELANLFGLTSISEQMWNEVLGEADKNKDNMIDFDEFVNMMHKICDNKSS
Sequence of Calcium-dependent protein kinase 4 (Plasmodium falciparum (isolate 3D7)) (Q8IBS5 whole entry, looked up): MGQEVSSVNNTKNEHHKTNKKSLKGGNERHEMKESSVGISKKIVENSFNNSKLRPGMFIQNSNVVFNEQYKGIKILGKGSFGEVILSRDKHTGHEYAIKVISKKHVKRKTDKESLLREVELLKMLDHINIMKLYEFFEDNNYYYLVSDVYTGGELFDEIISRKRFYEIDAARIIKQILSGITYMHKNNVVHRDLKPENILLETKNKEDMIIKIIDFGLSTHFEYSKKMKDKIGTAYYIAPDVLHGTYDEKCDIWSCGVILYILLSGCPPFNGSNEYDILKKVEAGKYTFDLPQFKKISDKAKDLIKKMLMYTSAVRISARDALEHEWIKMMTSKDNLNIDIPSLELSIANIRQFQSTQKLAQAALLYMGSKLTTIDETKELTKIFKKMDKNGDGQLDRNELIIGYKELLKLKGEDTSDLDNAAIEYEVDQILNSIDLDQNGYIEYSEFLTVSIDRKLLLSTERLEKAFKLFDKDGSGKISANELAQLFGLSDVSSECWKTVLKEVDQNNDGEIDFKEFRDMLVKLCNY
Sequence of L-lactate dehydrogenase (Plasmodium falciparum (isolate CDC / Honduras)) (Q27743 whole entry, looked up): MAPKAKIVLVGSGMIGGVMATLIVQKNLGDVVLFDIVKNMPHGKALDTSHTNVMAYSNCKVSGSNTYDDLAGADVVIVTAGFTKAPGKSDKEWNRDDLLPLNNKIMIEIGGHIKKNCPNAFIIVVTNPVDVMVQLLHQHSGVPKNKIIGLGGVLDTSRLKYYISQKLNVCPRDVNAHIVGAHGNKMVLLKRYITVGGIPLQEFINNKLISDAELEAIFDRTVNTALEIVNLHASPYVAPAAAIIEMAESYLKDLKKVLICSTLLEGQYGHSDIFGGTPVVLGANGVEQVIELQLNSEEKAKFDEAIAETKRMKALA

For orientation: inhibition means the change of the read-out against control, counted positive when it falls. For the molecule `FC(F)(F)c1ccc2c(NCCc3ccccc3)ccnc2c1`, the growth inhibition is 9% in assay [1] and 87% (active) in assay [4]. In addition, the inhibition is 14% in assay [2] and 0% in assay [3]. Also, the result in assay [5], in assay [6], in assay [7] and in assay [8] was inactive.

Regarding `COC1CCC(C(=O)Nc2ccc(-c3cccc(-c4nc5ccc(C(F)(F)F)cc5[nH]4)c3)cc2)CC1` (centres undefined), the figures for the growth inhibition in assay [1] and in assay [4] were 48% and 85% (active), respectively. Also, the inhibition is 69% (active) in assay [2] and -2% in assay [3]. For the same molecule, the result in assay [5], in assay [6], in assay [7] and in assay [8] was inactive.

Take `O=C(Nc1cccc(CN2CCCN(Cc3ccc4c(c3)OCO4)CC2)c1)c1cc2ccccc2s1`: the figures for the growth inhibition in assay [1] and in assay [4] were 11% and 95% (active), respectively. Moreover, the inhibition in assay [2] is 32%; in assay [3], 2%. Besides, the result in assay [5], in assay [6], in assay [7] and in assay [8] was inactive.

In the case of `O=C(Nc1cccc(C(F)(F)F)c1)N1CCOC(CCN2CCC(c3ccccc3)CC2)(c2ccc(Cl)c(Cl)c2)C1` (centres undefined), the growth inhibition in assay [1] was 69% (active); in assay [4], 87% (active). In addition, the inhibition was 15% in assay [2] and 8% in assay [3]. In addition, the outcome in assay [5], in assay [6], in assay [7] and in assay [8] was inactive.

As for `FC(F)(F)c1ccc2nccc(NN=CC=Cc3ccccc3)c2c1`, the values for the growth inhibition in assay [1] and in assay [4] were 9% and 82% (active), respectively. Besides, the results for the inhibition in assay [2] and in assay [3] were -4% and -1%, respectively. In addition, the result in assay [5], in assay [6], in assay [7] and in assay [8] was inactive.

Turning to `CC(=O)c1cccc(NC(=O)NC2CCN(CCCCCNC(=O)/C=C/c3ccc(Cl)c(Cl)c3)CC2)c1`, the growth inhibition in assay [1] is 1%; in assay [4], 94% (active). For the same molecule, the inhibition in assay [2] is 7%; in assay [3], 1%. The result in assay [5], in assay [6], in assay [7] and in assay [8] was inactive.

Consider `COc1cc(OC)c2c(c1Cl)O[C@]1(C2=O)C(=O)C(Cc2ccccc2)(Cc2ccccc2)C(=O)C[C@H]1C`, for which the growth inhibition was 45% in assay [1] and 90% (active) in assay [4]. Moreover, the values for the inhibition in assay [2] and in assay [3] were -12% and -3%, respectively. The outcome in assay [5], in assay [6], in assay [7] and in assay [8] was inactive.

Turning to `COc1ccc(NC(=O)Nc2cccc(-c3ccncc3)c2)cc1N1CCN(C)CC1`, the growth inhibition in assay [1] was 57% (active); in assay [4], 98% (active). The inhibition in assay [2] is 9%; in assay [3], 5%. Moreover, the result in assay [5], in assay [6], in assay [7] and in assay [8] was inactive.

For `CC(C(=O)Nc1ccc(Br)cc1Br)N1CCN(C(=O)c2ccco2)CC1` (centres undefined), the results for the growth inhibition in assay [1] and in assay [4] were 84% (active) and 91% (active), respectively. Further, the inhibition in assay [2] is 3%; in assay [3], -3%. The outcome in assay [5], in assay [6], in assay [7] and in assay [8] was inactive.

As for `CCN(CC)C(=O)C1CCCN(C(=O)Nc2cc(C(F)(F)F)cc(C(F)(F)F)c2)C1` (centres undefined), the growth inhibition is 98% (active) in assay [1] and 86% (active) in assay [4]. The inhibition in assay [2] is 0%; in assay [3] it was -2%. Further, the result in assay [5], in assay [6], in assay [7] and in assay [8] was inactive.

Turning to `Cc1ccc(C)c(NC(=O)Nc2ccc(C)c(-c3ccc(C(=O)Nc4ccncc4)cc3)c2)c1`, the growth inhibition in assay [1] was 59% (active); in assay [4], 98% (active). The values for the inhibition in assay [2] and in assay [3] were 46% and -3%, respectively. Moreover, the outcome in assay [5], in assay [6], in assay [7] and in assay [8] was inactive.

For `O=c1[nH]nc(-c2ccc(N3CCCC3)c([N+](=O)[O-])c2)c2ccccc12`, the values for the growth inhibition in assay [1] and in assay [4] were 39% and 100% (active), respectively. The values for the inhibition in assay [2] and in assay [3] were 2% and -6%, respectively. In addition, the result in assay [5], in assay [6], in assay [7] and in assay [8] was inactive.

Consider `CCOc1cc(-c2nnc3[nH]c(=O)n(C)c(=O)c3n2)ccc1OC(C)C`, for which the values for the growth inhibition in assay [1] and in assay [4] were 86% (active) and 97% (active), respectively. Further, the inhibition was 15% in assay [2] and 1% in assay [3]. For the same molecule, the outcome in assay [5], in assay [6], in assay [7] and in assay [8] was inactive.

Turning to `Oc1ccccc1CN[C@@H]1CCCC[C@H]1NCc1ccccc1O`, the growth inhibition in assay [1] was 66% (active); in assay [4] it was 96% (active). Besides, the figures for the inhibition in assay [2] and in assay [3] were 53% (active) and 2%, respectively. The outcome in assay [5], in assay [6], in assay [7] and in assay [8] was inactive.

In the case of `CO/C(=C\C=C\c1cc2cc(Cl)c(Cl)cc2[nH]1)C(=O)NC1C[C@H]2CCC[C@@H](C1)N2C` (some centres undefined), the growth inhibition in assay [1] is 51% (active); in assay [4], 93% (active). The inhibition in assay [2] was 42%; in assay [3], -2%. For the same molecule, the outcome in assay [5], in assay [6], in assay [7] and in assay [8] was inactive.

With `OC(CNc1ccnc(Nc2ccc(Cl)cc2)n1)c1cccc(C(F)(F)F)c1` (centres undefined), the growth inhibition was 84% (active) in assay [1] and 101% (active) in assay [4]. The inhibition in assay [2] is 9%; in assay [3] it was 4%. In addition, the outcome in assay [5], in assay [6], in assay [7] and in assay [8] was inactive.

For the molecule `O=C(CCCCCNC(=O)c1ccc(O)c(-c2ccc(Cl)c(Cl)c2)c1)NCc1cccc(C(F)(F)F)c1`, the growth inhibition in assay [1] was 10%; in assay [4], 92% (active). Moreover, the inhibition in assay [2] and in assay [3] was 2% in each case. Moreover, the result in assay [5], in assay [6], in assay [7] and in assay [8] was inactive.

With `CN(C(=O)/C=C/c1cc(C(F)(F)F)ccc1F)C1CCN(CCCCCNC(=O)/C=C/c2ccc(Cl)c(Cl)c2)CC1`, the growth inhibition is 68% (active) in assay [1] and 101% (active) in assay [4]. Further, the inhibition in assay [2] was 71% (active); in assay [3], 3%. Further, the result in assay [5], in assay [6], in assay [7] and in assay [8] was inactive.
